{
  "source": "PubChem BioAssay AID1578",
  "about": "(Sanford-Burnham Center for Chemical Genomics, 2009)",
  "note": "About 3,000 (1%) of roughly 290,000 compounds were called active. This excerpt belongs to a sample that is enriched for actives. Values without a mark were called inactive. No stated cut-off is given here; in the data, active means inhibition mostly above about 36% (no sharp cut-off); inactive means mostly below about 34%.",
  "data": [
    {"experiment": "NOD1 signaling inhibitors, primary screen, cell-based, luminescence, uHTS (AID 1578);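 further: HEK-293T reporter cells stimulated with the NOD1 agonist gamma-tri-DAP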", "settings": "NOD1-driven NF-kB luciferase reporter cells, at 4 µM, active compounds read high", "values": [
      {"smiles": "O=C(NCc1cccnc1)/C(=C\\c1ccc(-c2ccc(Br)cc2)o1)S(=O)(=O)c1ccccc1", "inhibition": "106% (active)"},
      {"smiles": "Cc1ccc(S(=O)(=O)N2CCN=C2SCc2ccccc2)cc1", "inhibition": "-1.7%"},
      {"smiles": "Cc1nc2ccccn2c1C(=O)N=Nc1c(O)[nH]c2ccccc12", "inhibition": "11.6%"},
      {"smiles": "COc1ccccc1C(=O)NC1CC2CCC(C1)N2Cc1ccccc1", "note": "(stereo not drawn)", "inhibition": "-9.7%"},
      {"smiles": "Fc1ccc(-n2nnc(-c3nccs3)n2)cc1", "inhibition": "-26%"},
      {"smiles": "Cc1cccc(Oc2ccc(N)cc2)c1", "inhibition": "-25.9%"},
      {"smiles": "COc1ccc(-c2cn(-c3ccccc3)c(=S)[nH]2)cc1OC", "inhibition": "-4.4%"},
      {"smiles": "O=C1Cc2cc(S(=O)(=O)N3CCCCC3)ccc2N1", "inhibition": "-22.1%"},
      {"smiles": "Cc1nn(CCC#N)c(N)c1C1(O)C(=O)Nc2c(Cl)cc(Cl)cc21", "note": "(stereo not drawn)", "inhibition": "-6.9%"},
      {"smiles": "Cc1ccc2nc(NCC(=O)NN)nc(-c3ccccc3)c2c1", "inhibition": "-11.2%"},
      {"smiles": "C=CCNCCCCOc1cccc(Br)c1", "inhibition": "11.4%"},
      {"smiles": "CCOc1ccc(NC(=O)CS(=O)CC(=O)N(CC(=O)NC(C)(C)C)C2CCCC2)cc1", "note": "(stereo not drawn)", "inhibition": "-23.1%"},
      {"smiles": "O=C(O)CCn1[nH]c(=O)c2ccccc2c1=O", "inhibition": "-7.7%"},
      {"smiles": "Cc1cc(N2CC(C(=O)Nc3nccs3)CC2=O)ccc1C(C)C", "note": "(stereo not drawn)", "inhibition": "-22.4%"},
      {"smiles": "S=c1sc2c(Cl)ncnc2n1-c1ccccc1", "inhibition": "69.8% (active)"},
      {"smiles": "CC(CN1C(C)CCCC1C)OC(=O)c1ccc(Cl)cc1Cl", "note": "(stereo not drawn)", "inhibition": "-14.9%"},
      {"smiles": "CCC1Oc2ccc(C)cc2N(CC(=O)N(Cc2cccnc2)Cc2cccc(F)c2)C1=O", "note": "(stereo not drawn)", "inhibition": "34.6% (active)"},
      {"smiles": "O=C(c1cccnc1)N1CCc2ccccc2C1", "inhibition": "-0.9%"},
      {"smiles": "CCCCCCCCNc1ncnc2ccccc12", "inhibition": "54.9%"},
      {"smiles": "Cc1ccc(CS(=O)(=O)CCC(=O)NCCCN2CCCC2)cc1", "inhibition": "-5.9%"},
      {"smiles": "O=C(Nc1ccccc1-c1nnc(SCc2ccc(Cl)cc2)o1)c1ccccc1", "inhibition": "5.6%"},
      {"smiles": "Cc1ccc(C2(C)NC(=O)N(CC(=O)Nc3cc(S(=O)(=O)N(C)C)ccc3C)C2=O)cc1", "note": "(stereo not drawn)", "inhibition": "-19.4%"},
      {"smiles": "O=C(CSc1nnc(CNC(=O)c2cccs2)o1)Nc1ccc(Br)cc1", "inhibition": "-31.8%"},
      {"smiles": "CCOC(=O)N1CCC(NC(=S)Nc2ccc3nc(N4CCN(CC)CC4)cc(C)c3c2)CC1", "inhibition": "48.8% (active)"},
      {"smiles": "O=C(Nc1ccc(C(=O)N2CCOCC2)cc1)Nc1cccc(C(F)(F)F)c1", "inhibition": "60% (active)"},
      {"smiles": "COc1ccc(/C=C2\\CCC(C3CCCC3)C2=O)cc1Cn1nc(C)cc1C", "note": "(stereo not drawn)", "inhibition": "26.4%"},
      {"smiles": "O=C(c1ccccc1)N1CCCCC(S(=O)(=O)c2ccccc2)C1=O", "note": "(stereo not drawn)", "inhibition": "19.8%"},
      {"smiles": "CCC(C)NC(=O)c1ccc2nc(Cc3ccc(OC)cc3)oc2c1", "note": "(stereo not drawn)", "inhibition": "-14.9%"},
      {"smiles": "COc1cc(/C=N/n2nnnc2Nc2ccccc2)cc(OC)c1OC", "inhibition": "-36.9%"},
      {"smiles": "CS(=O)(=O)N1CCN(c2ccccc2NC(=S)NC(=O)c2ccccc2[N+](=O)[O-])CC1", "inhibition": "-7.4%"},
      {"smiles": "CC1CCN(C(=O)COc2cccc3c2CCN(Cc2ccccc2)C3=O)CC1", "inhibition": "-16%"},
      {"smiles": "CC/C(C)=N\\N=C\\c1c(O)n(CC)c2cc(C3=NNC(=O)CC3)ccc12", "inhibition": "-29.5%"},
      {"smiles": "O=C(Nc1nnc(-c2ccccc2)o1)C1CCCCC1", "inhibition": "-11.8%"},
      {"smiles": "O=C(NC(=S)Nc1ccc2[nH]c(=O)[nH]c2c1)c1cc(Br)ccc1Cl", "inhibition": "47.4% (active)"},
      {"smiles": "O=C(Nc1ccc(O)cc1)/C(=C\\C=C\\c1ccccc1)NC(=O)c1ccccc1", "inhibition": "-13.3%"},
      {"smiles": "C/C(=N\\NC(=O)c1ccccc1NC(=O)c1ccc(Cl)cc1)c1ccncc1", "inhibition": "60.4% (active)"},
      {"smiles": "O=C(O)c1cccc(NC(=O)c2cccc(S(=O)(=O)N3CCc4ccccc43)c2)c1", "inhibition": "29.9%"},
      {"smiles": "CCOC(=O)C1CCN(C(=O)CCc2ccc(S(=O)(=O)NC(C)C)cc2)CC1", "inhibition": "-6.7%"},
      {"smiles": "COc1ccc(S(=O)(=O)N(C)CC(=O)N2CCCC2)cc1OC", "inhibition": "-5.3%"},
      {"smiles": "CCOC(=O)NC(=O)/C(N=Nc1cc(C)cc(C)c1)=C(\\C)O", "inhibition": "-20.5%"},
      {"smiles": "O=C(CN1C(=O)COc2ccccc21)NCCN1CCOCC1", "inhibition": "-38%"},
      {"smiles": "Cc1ccc2nc(Cl)c3nnnn3c2c1", "inhibition": "83.8% (active)"},
      {"smiles": "Cc1occc1C(=O)Nc1ccc2c(c1)OCCO2", "inhibition": "-15%"},
      {"smiles": "Cc1oc2c(c1C(=O)O)C(=O)c1ccccc1C2=O", "inhibition": "-30.8%"},
      {"smiles": "CCCCCn1c(N)c(C#N)c2nc3ccccc3nc21", "inhibition": "8.5%"},
      {"smiles": "CC(=O)CSc1ccc(-c2nc3cc(C)c(C)cc3[nH]2)cn1", "inhibition": "58.4% (active)"},
      {"smiles": "CCCCN(C)C(=O)C1CCC(CNS(=O)(=O)c2ccc3c(c2)CC(C)N3C(C)=O)CC1", "note": "(stereo not drawn)", "inhibition": "-1.6%"},
      {"smiles": "O=C(Nc1cccnc1)c1cccc(S(=O)(=O)N2CCOCC2)c1", "inhibition": "-21%"},
      {"smiles": "O=[N+]([O-])c1cccc(-c2nc(-c3cccs3)c(-c3cccs3)[nH]2)c1", "inhibition": "26.4%"},
      {"smiles": "CCCCCCCn1c2c(c(=N)c3ccccc31)CCC2", "inhibition": "77.4% (active)"},
      {"smiles": "CC(=O)C1=C(C)NC(=O)NC1c1cccc([N+](=O)[O-])c1O", "note": "(stereo not drawn)", "inhibition": "-9.2%"},
      {"smiles": "CCCC(=O)C1=C(O)C(C(=O)OC)C(C)(C)CC1=Nc1cccc([N+](=O)[O-])c1", "note": "(stereo not drawn)", "inhibition": "-12.8%"},
      {"smiles": "Cc1cc(C)n2nc(N)c(N=Nc3ccc4c(c3)OCO4)c2n1", "inhibition": "22.6%"},
      {"smiles": "C=C1CC2C=C(NC(C)=O)CC(C1)C2", "note": "(stereo not drawn)", "inhibition": "-6.6%"},
      {"smiles": "COc1cc(SC)ccc1C(=O)Nc1nc(C)cc(C)n1", "inhibition": "-19.1%"},
      {"smiles": "Cc1cccc(NC(=O)Cn2c(O)c(N=NC(N)=S)c3ccccc32)c1", "inhibition": "-3.4%"},
      {"smiles": "Cc1ccc(CC2S/C(=N/c3ccccn3)NC2=O)cc1", "note": "(stereo not drawn)", "inhibition": "17%"},
      {"smiles": "CCCCCN(C(=O)NC(=O)NC(C)CC)S(C)(=O)=O", "note": "(stereo not drawn)", "inhibition": "-3.8%"},
      {"smiles": "CCOC(=O)c1c(NC(=O)CSc2nnc(C)c(=O)[nH]2)sc(C)c1C", "inhibition": "17.3%"},
      {"smiles": "COc1ccc(-c2[nH]c(-c3ccc(Cl)cc3)nc2SCC(=O)Nc2nccs2)cc1", "inhibition": "-3.8%"},
      {"smiles": "O=C1CCc2cc(S(=O)(=O)NC(Cc3ccccc3)C(=O)NC3CCCC3)ccc2N1", "note": "(stereo not drawn)", "inhibition": "-11.4%"},
      {"smiles": "O/N=C/c1cccc[n+]1CCCCCC[n+]1ccccc1/C=N/O", "inhibition": "27.1%"},
      {"smiles": "Cc1cccc(Nc2nc(NCC3CCCO3)nc(N)c2[N+](=O)[O-])c1", "note": "(stereo not drawn)", "inhibition": "-27.5%"},
      {"smiles": "CC(C)(C)n1nnnc1C(c1ccc(F)cc1)N(Cc1ccc(F)cc1)Cc1ccco1", "note": "(stereo not drawn)", "inhibition": "-2.1%"},
      {"smiles": "COCCNC(=O)C(c1ccc(OC)cc1)N(Cc1ccco1)C(=O)CCC(=O)Nc1ccccn1", "note": "(stereo not drawn)", "inhibition": "19.2%"},
      {"smiles": "COC(=O)c1ccc(C(=O)OC)c(NC2=NS(=O)(=O)c3ccccc32)c1", "inhibition": "-20.3%"},
      {"smiles": "COc1ccc(Nc2ncc(C(=O)N3CCN(c4ccccc4OC)CC3)c3ccccc23)cc1", "inhibition": "52.5%"},
      {"smiles": "COC(=O)c1ccc2c(c1)C(C)(C)C(/C=C/c1ccc(OC)c(OC)c1OC)=[N+]2C", "inhibition": "-8.7%"},
      {"smiles": "Nc1ccc(Oc2ccc(F)cc2)nc1", "inhibition": "-4.6%"},
      {"smiles": "O/C=c1\\ccc2cccc3nc(C(F)(F)F)nc1c23", "inhibition": "38% (active)"},
      {"smiles": "Cc1cc(C)nc(SCC(=O)Nc2ncc(C(F)(F)F)cc2Cl)n1", "inhibition": "-28.9%"},
      {"smiles": "c1cncc(-c2nnc(C3CCCCC3)o2)c1", "inhibition": "11.8%"},
      {"smiles": "CCN1CCN(CC(=O)N/N=C/c2cc(Br)cs2)CC1", "inhibition": "104% (active)"},
      {"smiles": "Cc1nc(N2CCN(C(=O)CCC(=O)O)CC2)c2c(C)c(C)sc2n1", "inhibition": "-16.7%"},
      {"smiles": "N#CCCN(C(=O)CCl)c1cccc(Cl)c1", "inhibition": "58% (active)"},
      {"smiles": "CC(=O)CSc1nnc2c3ccccc3nc(C(C)(C)C)n12", "inhibition": "-19.2%"},
      {"smiles": "COC(=O)C1C(=O)c2c(C)noc2CC1(C)C", "note": "(stereo not drawn)", "inhibition": "64.3% (active)"},
      {"smiles": "CN(C)S(=O)(=O)c1cccc(N=C2NN=C(c3ccccc3)CS2)c1", "inhibition": "26.1%"},
      {"smiles": "COc1ccc(C2NC(=O)NC(C)=C2C(=O)OCc2ccc3c(c2)OCO3)cc1OC", "note": "(stereo not drawn)", "inhibition": "15.1%"},
      {"smiles": "COc1ccc(/C=N/NC(=O)Nc2nonc2N)cc1", "inhibition": "-31.2%"},
      {"smiles": "N#C/C(=C\\c1ccc(Cl)c([N+](=O)[O-])c1)c1ccccn1", "inhibition": "47.2% (active)"},
      {"smiles": "Cc1cccc(-c2nc(CS(=O)CC(=O)NC(C)CCc3ccccc3)c(C)o2)c1", "note": "(stereo not drawn)", "inhibition": "20.6%"},
      {"smiles": "CC1(C)CC(=O)c2sc(NS(=O)(=O)c3ccccc3)nc2C1", "inhibition": "-13.7%"},
      {"smiles": "COc1ccccc1N1CCN(C2CCCN(C(=O)CCC(C)=O)C2)CC1", "note": "(stereo not drawn)", "inhibition": "-21%"},
      {"smiles": "CCCC(=O)Nc1nc2nc(C)cc(=O)n2[nH]1", "inhibition": "-2.3%"},
      {"smiles": "CCn1c2ccccc2c2cc(/C=N/NC(=O)c3ccc(O)cc3)ccc21", "inhibition": "32.8%"},
      {"smiles": "CCN(C(=O)/C=C/c1ccc(OC)cc1)C1CCCCC1", "inhibition": "-18.8%"},
      {"smiles": "O=C1N/C(=N\\c2ccccn2)SC1Cc1ccc(Cl)cc1", "note": "(stereo not drawn)", "inhibition": "103% (active)"},
      {"smiles": "Cn1c(SCC(=O)c2ccc(F)cc2)nnc1-c1ccccc1N", "inhibition": "-7.5%"},
      {"smiles": "COc1ccc(NS(=O)(=O)c2ccc3oc(SC)nc3c2)cc1", "inhibition": "-2.9%"},
      {"smiles": "Cc1oc2c(c(C)cc3oc(=O)c(CC(=O)N[C@@H](CC(C)C)C(=O)O)c(C)c32)c1C", "inhibition": "-2.2%"},
      {"smiles": "FC(F)(F)c1ccc(C2NCCc3sccc32)cc1", "note": "(stereo not drawn)", "inhibition": "-38.2%"},
      {"smiles": "O=[N+]([O-])/C=C/c1ccc2c(ccn2Cc2ccccc2)c1", "inhibition": "-4.4%"}
    ]}
  ]
}
